Test results from PubChem BioAssay AID2796 (The Scripps Research Institute Molecular Screening Center, 2010).
Among all 320,000 compounds or so, about 8,000 (2.5%) were called active. What follows is part of a selection rich in actives, with near analogues and random picks from the rest. A number with no mark means an inactive call. No stated cut-off is given here; in the data, active means activation above about 47%; inactive means the rest.

The compounds below were run against Aryl hydrocarbon receptor (Homo sapiens) (UniProt P35869) (assay: AHR activators, primary screen, cell-based, luminescence, luciferase reporter, human (AID 2796;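 further: 0% = vehicle wells and 100% = reference agonist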)). Conditions: AHR-responsive luciferase reporter cells, at 5 µM, active compounds read high.
Sequence of Aryl hydrocarbon receptor (Homo sapiens) (P35869 whole entry, looked up): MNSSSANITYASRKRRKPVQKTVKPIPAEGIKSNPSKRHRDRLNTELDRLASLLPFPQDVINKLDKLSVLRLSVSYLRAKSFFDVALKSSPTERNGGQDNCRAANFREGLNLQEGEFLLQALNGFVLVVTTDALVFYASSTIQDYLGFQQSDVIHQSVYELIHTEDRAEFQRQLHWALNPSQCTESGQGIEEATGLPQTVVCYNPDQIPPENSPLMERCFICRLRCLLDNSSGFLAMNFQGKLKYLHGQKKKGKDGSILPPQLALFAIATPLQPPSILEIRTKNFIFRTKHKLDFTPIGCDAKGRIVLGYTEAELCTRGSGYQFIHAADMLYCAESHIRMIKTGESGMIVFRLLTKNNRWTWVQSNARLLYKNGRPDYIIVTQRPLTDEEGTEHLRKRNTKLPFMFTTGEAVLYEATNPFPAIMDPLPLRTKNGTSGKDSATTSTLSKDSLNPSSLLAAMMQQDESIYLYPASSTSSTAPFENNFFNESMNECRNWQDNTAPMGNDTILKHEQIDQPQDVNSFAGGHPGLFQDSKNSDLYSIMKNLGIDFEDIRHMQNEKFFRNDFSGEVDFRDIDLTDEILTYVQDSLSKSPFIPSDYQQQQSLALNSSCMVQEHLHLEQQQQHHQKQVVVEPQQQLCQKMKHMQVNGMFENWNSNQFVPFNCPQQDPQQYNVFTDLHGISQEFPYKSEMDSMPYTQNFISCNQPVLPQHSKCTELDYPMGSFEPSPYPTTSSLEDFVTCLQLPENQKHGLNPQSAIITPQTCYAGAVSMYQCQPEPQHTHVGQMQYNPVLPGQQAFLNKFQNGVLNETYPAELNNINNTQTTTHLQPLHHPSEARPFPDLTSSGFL

Question: Which activation does the source give for `O=C(NCc1ccco1)c1cccn2c(=O)c3c4c(sc3nc12)CCCC4` here?
Answer: 48.2% (active)

Question: How did the activation turn out when `Cc1ccc2nc(-c3ccncc3)cc(C(=O)Nc3ccc4c(c3)OCCO4)c2c1` was run?
Answer: 5.93%

Question: For `Cc1nc(NC(=O)c2cccc(Cl)c2)sc1-c1csc(Nc2cccc(Cl)c2)n1`, which activation is on record?
Answer: 85.8% (active)

Question: Which activation does the source give for `c1c2c(cc3sc(N4CCCCC4)nc13)OCCO2` here?
Answer: -13.2%

Question: For `COc1ccccc1NC(=O)c1ccc(C)s1`, which activation is on record?
Answer: 26.2%

Question: `CCCc1cc(=S)n2c([nH]c3ccccc32)c1C#N` was tested. Which activation did it give?
Answer: 63.8% (active)

Question: For `CCC(C)NC(=O)C1CCCN(C(=O)NC2CCCCC2)C1` (stereo unspecified), which activation is on record?
Answer: 2.48%

Question: With `Cc1ccc(NC(=O)CSc2nn3c(=O)c(C)nnc3s2)cc1Cl` as the compound, how does the activation read?
Answer: 72.8% (active)

Question: With `Cc1nnc(SCC(=O)Nc2cccc(N)c2)n1-c1ccccc1` as the compound, how does the activation read?
Answer: 7.29%

Question: Which activation does the source give for `COc1ccccc1-c1nnc(NC(=O)c2ccc3ncsc3c2)o1` here?
Answer: 48.6% (active)

Question: Which activation does the source give for `CCc1noc(C)c1C(=O)Nc1nc(-c2ccccc2)cs1` here?
Answer: 55.4% (active)

Question: Which activation does the source give for `O=C(Nc1ccc(N2C(=O)c3cccc4cccc(c34)C2=O)cc1)c1ccc(N2CCCCC2)c([N+](=O)[O-])c1` here?
Answer: -0.89%

Question: Which activation does the source give for `COc1cc(OC)c(C(=O)Nc2ccc(N(C)C)cc2)cc1OC` here?
Answer: -7.49%

Question: For `Cc1cccc(C)c1Nc1nnc(SCC(=O)NCCCN2CCCC2=O)s1`, which activation is on record?
Answer: -0.54%

Question: How did the activation turn out when `Cc1nnc(SCC(=O)NC(=O)NC2CCCC2)n1N` was run?
Answer: 1.5%

Question: Which activation does the source give for `CCN(CC)C(=O)c1sc2nc(-c3ccccc3)ccc2c1N` here?
Answer: 76.4% (active)

Question: How did the activation turn out when `O=C(Nc1ccc(Br)c2cccnc12)c1ccc(Cn2cc([N+](=O)[O-])cn2)o1` was run?
Answer: 52% (active)

Question: How did the activation turn out when `O=C(COC(=O)c1cccnc1Cl)NC(=O)NC1CCCCC1` was run?
Answer: -1.66%

Question: `CN(C)c1ccc(/C=N/Nc2cc(N3CCOCC3)nc(N3CCOCC3)n2)cc1` was tested. Which activation did it give?
Answer: 7.92%

Question: With `CCN(CC(=O)Nc1c(F)cccc1F)C(=O)C1CCC1` as the compound, how does the activation read?
Answer: -0.62%

Question: How did the activation turn out when `Cc1ccc(-n2c(SCC(=O)NCCC3=CCCCC3)nc3n[nH]c(C)c3c2=N)cc1Cl` was run?
Answer: 24.8%

Question: With `CCN(CC(=O)Nc1ccccc1C(F)(F)F)C(=O)C1CCN(C(=O)Nc2ccccc2)CC1` as the compound, how does the activation read?
Answer: 0.13%

Question: How did the activation turn out when `CN(CCN1CCOCC1)Cc1nc(-c2ccc3c(c2)OCO3)no1` was run?
Answer: 10.5%

Question: `Cc1ccc(-c2csc(-c3cc(C)on3)n2)cc1` was tested. Which activation did it give?
Answer: -2.07%

Question: How did the activation turn out when `N#C/C(=C(/O)Cc1cccc2ccccc12)c1nc2ccccc2s1` was run?
Answer: 9.95%

Question: `CSc1ncnc2sc(C)c(C)c12` was tested. Which activation did it give?
Answer: 1.25%

Question: `CC(C)N(Cc1nc(-c2ccc3c(c2)OCO3)no1)CC1CCC(=O)N1` (stereo unspecified) was tested. Which activation did it give?
Answer: 16.6%

Question: Which activation does the source give for `COc1ccccc1C(=O)Nc1ccccc1C(=O)Nc1ccccc1` here?
Answer: 18.5%

Question: `Cc1ccc(C)c(NC(=O)COC(=O)CSc2ccccc2)c1` was tested. Which activation did it give?
Answer: -0.94%

Question: `Cc1cccc(C)c1NC(=O)C1CCCN1C(=O)OC(C)(C)C` (stereo unspecified) was tested. Which activation did it give?
Answer: 4.06%

Question: For `COc1ccccc1/C=C/C1=NC(=C\N(C)C)/C(=O)O1`, which activation is on record?
Answer: 57.2% (active)

Question: With `O=C(CC12CC3CC(CC(C3)C1)C2)Nc1ccc2c(c1)COC2=O` as the compound, how does the activation read?
Answer: 0.6%

Question: `O=c1c2ccccc2c(-c2ccccc2)nn1-c1ccccn1` was tested. Which activation did it give?
Answer: 0.2%

Question: Which activation does the source give for `COc1ccc(NC(=O)c2oc3ccc(S(=O)(=O)N4CCOCC4)cc3c2C)cc1` here?
Answer: 10.4%

Question: With `COc1ccc(N(CC(=O)N/N=C/c2cccs2)S(=O)(=O)c2ccc(OC)c(OC)c2)cc1` as the compound, how does the activation read?
Answer: 1.41%

Question: `COc1ccc(Nc2cc(Sc3ccc(OC)cc3)ncn2)cc1` was tested. Which activation did it give?
Answer: 54% (active)

Question: For `O=[N+]([O-])c1ccc(Oc2ccc(F)cc2Br)c2ccncc12`, which activation is on record?
Answer: 15.1%

Question: How did the activation turn out when `CCOC(=O)c1ccc(NC(=O)C2CC(=O)N(c3ccc4c(c3)OCCO4)C2)cc1` (stereo unspecified) was run?
Answer: -1.04%

Question: With `Cc1nn(-c2cc(Cl)ccc2N)c(=O)c2ccccc12` as the compound, how does the activation read?
Answer: 0.58%

Question: How did the activation turn out when `CN1CCN(/N=C/c2ccc(-c3ccc([N+](=O)[O-])cc3)o2)CC1` was run?
Answer: 38.6%

Question: How did the activation turn out when `Cc1cc(C)n(CC(O)CN(c2ccccc2)S(=O)(=O)c2ccc3ccccc3c2)n1` (stereo unspecified) was run?
Answer: 2.73%

Question: For `CC(Sc1sc(=S)sc1SC(C)C(=O)O)C(=O)O` (stereo unspecified), which activation is on record?
Answer: 4.16%

Question: Which activation does the source give for `Cc1nc(SCC(=O)N2CCc3ccccc3C2)c2c(C)c(C)sc2n1` here?
Answer: 3.83%

Question: For `CN(C)c1ccnc2sc(C(=O)c3ccccc3)c(N)c12`, which activation is on record?
Answer: 15.9%

Question: For `CC(C)(C)Nc1c(N)c(=O)oc2ccccc12`, which activation is on record?
Answer: -0.9%

Question: With `COc1ccc(CCNc2nc(C)cc(C)n2)cc1OC` as the compound, how does the activation read?
Answer: 4.65%

Question: Which activation does the source give for `CCOCC(=O)Nc1cc(OC)c(Cl)cc1OC` here?
Answer: 19.9%

Question: Which activation does the source give for `CCOC1CS(=O)(=O)CC1OCC` (stereo unspecified) here?
Answer: 1.87%

Question: How did the activation turn out when `COc1ccc(OCc2cc(C(=O)N3CCCC3)no2)c2ccccc12` was run?
Answer: 50.9% (active)

Question: `Cn1c(N)c(C(=O)COC(=O)c2ccc3ccccc3c2)c(=O)n(C)c1=O` was tested. Which activation did it give?
Answer: -1.74%

Question: With `COc1ccccc1N1CCN(C(=O)C2Cc3ccccc3CN2C(=O)c2ccco2)CC1` (stereo unspecified) as the compound, how does the activation read?
Answer: 1.25%

Question: With `COc1ccccc1C(=O)COC(=O)COc1ccc(C#N)cc1` as the compound, how does the activation read?
Answer: -0.13%

Question: Which activation does the source give for `NC(=O)c1oc2ccccc2c1NC(=O)Cc1ccccc1` here?
Answer: 0.99%

Question: For `CCC(=O)NC(=S)Nc1ccc(NC(=O)c2ccco2)c(Cl)c1`, which activation is on record?
Answer: 84.6% (active)

Question: With `CCCNC(=S)NC1CC2CCCC(C1)N2CC(C)C` (stereo unspecified) as the compound, how does the activation read?
Answer: 2.13%

Question: How did the activation turn out when `CC(C)N(Cc1nnc(-c2ccccc2Br)o1)C(=O)c1cc(Cl)nc2ccccc12` was run?
Answer: 18.6%

Question: `Nc1c(NCCc2ccccc2)c2ccccc2oc1=O` was tested. Which activation did it give?
Answer: 67.9% (active)

Question: With `O=[N+]([O-])c1ccc2nc(-c3ccccn3)[nH]c2c1` as the compound, how does the activation read?
Answer: 3.58%

Question: For `C/C(CC1CC(C)(C)OC1=O)=N/Nc1nc(-c2ccccc2)cs1` (stereo unspecified), which activation is on record?
Answer: 124% (active)

Question: With `COC(=O)c1ccc(C(=O)NC2CC(C)(C)Cc3c2cnn3-c2ccc(F)cc2)nc1` (stereo unspecified) as the compound, how does the activation read?
Answer: -1.69%

Question: `CCN(c1ccc(NC(=O)COC(=O)CCc2nc3ccccc3n2-c2ccccc2)cc1)C(C)C` was tested. Which activation did it give?
Answer: -1.26%
